Data as given in PMC7862700, “An all-to-all approach to the identification of sequence-specific readers for epigenetic DNA modifications on cytosine”.

Tests used:
Assay in all cases: DAPPL (digital affinity profiling via proximity ligation, sequencing); 10 mM Tris-HCl pH 7.5, 50 mM NaCl, 1 mM DTT, 4% glycerol, room temperature, 30 min; GST-TFs on glutathione beads, 16-mer random dsDNA library, 0.1% formaldehyde crosslink after washing; high values mean tight binding
Details in all cases: protein: recombinant; tags: N-terminal GST; dsDNA, one strand shown
FEV = target: T1, FEV (Homo sapiens, UniProt Q99581 1-238)
T1 sequence: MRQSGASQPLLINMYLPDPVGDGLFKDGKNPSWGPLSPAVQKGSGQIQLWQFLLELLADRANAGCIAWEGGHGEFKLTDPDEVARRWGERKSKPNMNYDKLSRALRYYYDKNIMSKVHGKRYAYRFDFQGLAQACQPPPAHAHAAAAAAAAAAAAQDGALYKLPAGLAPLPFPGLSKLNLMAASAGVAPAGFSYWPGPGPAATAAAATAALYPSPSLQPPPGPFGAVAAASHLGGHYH
Method in brief: (§1)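 Binding signal is given per hexamer as its read frequency for a factor divided by its frequency in the tag-only sample. GST-fused human transcription factors were expressed in yeast, captured on glutathione beads, barcoded with DNA and pooled with that sample, then incubated with 200 nmole of a 16-mer random double-stranded DNA library in Tris/NaCl/DTT/glycerol buffer for 30 min at room temperature. The pools were then washed, crosslinked, proximity-ligated, amplified by PCR and sequenced on an Illumina NextSeq500.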

ETV5 = ETV5 (Homo sapiens, UniProt P41161 1-510)
ETV5, sequence (P41161 whole entry): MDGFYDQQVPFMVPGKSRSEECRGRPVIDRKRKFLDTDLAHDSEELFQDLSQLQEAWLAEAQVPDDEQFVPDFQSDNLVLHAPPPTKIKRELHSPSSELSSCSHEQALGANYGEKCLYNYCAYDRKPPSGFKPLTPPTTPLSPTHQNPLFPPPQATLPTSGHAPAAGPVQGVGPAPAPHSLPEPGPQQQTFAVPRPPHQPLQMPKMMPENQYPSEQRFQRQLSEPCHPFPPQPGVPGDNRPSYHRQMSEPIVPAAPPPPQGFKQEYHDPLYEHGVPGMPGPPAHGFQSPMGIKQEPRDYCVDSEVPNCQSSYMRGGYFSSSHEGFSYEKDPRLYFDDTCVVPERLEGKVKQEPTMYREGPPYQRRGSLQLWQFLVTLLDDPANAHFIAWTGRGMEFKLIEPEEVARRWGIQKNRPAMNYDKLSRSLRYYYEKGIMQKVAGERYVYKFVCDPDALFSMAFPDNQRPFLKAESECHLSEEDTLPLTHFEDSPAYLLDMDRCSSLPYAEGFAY
Method in brief: as §1

SPIC = target: T2, SPIC (Homo sapiens, UniProt Q8N5J4 1-248)
T2 sequence: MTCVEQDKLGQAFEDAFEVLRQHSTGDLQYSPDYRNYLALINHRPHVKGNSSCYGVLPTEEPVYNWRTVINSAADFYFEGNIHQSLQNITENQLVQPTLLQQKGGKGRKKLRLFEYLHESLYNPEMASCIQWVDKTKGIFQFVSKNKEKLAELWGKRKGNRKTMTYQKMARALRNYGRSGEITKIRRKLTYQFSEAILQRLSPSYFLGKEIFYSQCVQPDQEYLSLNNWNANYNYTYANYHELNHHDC
Method in brief: as §1

ELF4 = ELF4 (Homo sapiens, UniProt Q99607 1-663)
ELF4, sequence (Q99607 whole entry): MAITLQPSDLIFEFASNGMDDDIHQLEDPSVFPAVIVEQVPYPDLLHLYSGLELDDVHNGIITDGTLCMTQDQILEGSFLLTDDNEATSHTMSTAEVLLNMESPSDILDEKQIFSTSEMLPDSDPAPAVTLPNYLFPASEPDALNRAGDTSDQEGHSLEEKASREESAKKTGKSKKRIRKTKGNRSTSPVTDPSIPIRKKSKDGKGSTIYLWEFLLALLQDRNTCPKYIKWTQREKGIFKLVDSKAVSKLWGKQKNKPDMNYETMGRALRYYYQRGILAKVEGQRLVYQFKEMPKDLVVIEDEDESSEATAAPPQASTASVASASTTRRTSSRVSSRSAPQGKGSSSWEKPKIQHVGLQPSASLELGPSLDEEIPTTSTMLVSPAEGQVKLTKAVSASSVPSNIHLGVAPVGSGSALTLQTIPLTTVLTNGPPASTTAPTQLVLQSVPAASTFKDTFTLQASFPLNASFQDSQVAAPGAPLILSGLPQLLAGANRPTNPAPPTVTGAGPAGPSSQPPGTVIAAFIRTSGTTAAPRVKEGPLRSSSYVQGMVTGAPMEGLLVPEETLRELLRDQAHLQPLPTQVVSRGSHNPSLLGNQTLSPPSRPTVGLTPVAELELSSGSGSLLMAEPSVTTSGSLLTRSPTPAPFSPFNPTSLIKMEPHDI
Method in brief: as §1

ELK4 = target: T3, ELK4 (Homo sapiens, UniProt P28324-2 1-405)
T3 sequence: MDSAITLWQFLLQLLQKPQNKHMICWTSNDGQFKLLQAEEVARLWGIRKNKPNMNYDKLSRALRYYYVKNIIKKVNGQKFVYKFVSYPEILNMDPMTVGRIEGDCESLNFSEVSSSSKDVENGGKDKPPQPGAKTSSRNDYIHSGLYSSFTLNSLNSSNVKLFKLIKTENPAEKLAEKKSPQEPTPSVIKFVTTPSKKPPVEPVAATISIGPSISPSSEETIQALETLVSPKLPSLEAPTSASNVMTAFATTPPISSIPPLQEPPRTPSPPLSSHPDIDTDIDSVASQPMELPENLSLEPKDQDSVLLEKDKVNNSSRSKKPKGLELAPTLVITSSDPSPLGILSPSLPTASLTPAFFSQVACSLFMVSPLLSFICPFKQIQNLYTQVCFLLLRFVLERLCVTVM
Method in brief: as §1

ETV2 = target: T4, ETV2 (Homo sapiens, UniProt O00321 1-342)
T4 sequence: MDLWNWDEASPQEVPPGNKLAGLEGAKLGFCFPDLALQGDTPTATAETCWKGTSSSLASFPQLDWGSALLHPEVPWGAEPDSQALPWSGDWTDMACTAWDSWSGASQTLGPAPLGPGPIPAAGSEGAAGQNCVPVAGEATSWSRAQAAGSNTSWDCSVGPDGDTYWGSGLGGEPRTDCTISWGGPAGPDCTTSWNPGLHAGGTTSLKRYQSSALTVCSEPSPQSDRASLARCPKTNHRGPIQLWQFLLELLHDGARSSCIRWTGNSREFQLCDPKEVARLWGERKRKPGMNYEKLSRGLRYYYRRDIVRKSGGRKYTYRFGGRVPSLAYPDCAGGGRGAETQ
Method in brief: as §1

ELF3 = target: T5, ELF3 (Homo sapiens, UniProt P78545 1-371)
T5 sequence: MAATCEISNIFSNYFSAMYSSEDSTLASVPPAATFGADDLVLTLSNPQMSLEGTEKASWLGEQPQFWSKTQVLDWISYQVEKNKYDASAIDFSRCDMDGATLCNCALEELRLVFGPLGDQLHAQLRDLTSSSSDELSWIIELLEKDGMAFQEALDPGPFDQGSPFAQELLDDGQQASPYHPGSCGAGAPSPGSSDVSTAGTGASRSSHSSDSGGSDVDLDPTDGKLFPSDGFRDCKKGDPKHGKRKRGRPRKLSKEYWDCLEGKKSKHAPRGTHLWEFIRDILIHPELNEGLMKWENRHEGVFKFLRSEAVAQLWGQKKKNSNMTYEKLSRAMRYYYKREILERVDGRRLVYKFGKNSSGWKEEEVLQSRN
Method in brief: as §1

ETV1 = ETV1 (Homo sapiens, UniProt P50549 1-477)
ETV1, sequence (P50549 whole entry): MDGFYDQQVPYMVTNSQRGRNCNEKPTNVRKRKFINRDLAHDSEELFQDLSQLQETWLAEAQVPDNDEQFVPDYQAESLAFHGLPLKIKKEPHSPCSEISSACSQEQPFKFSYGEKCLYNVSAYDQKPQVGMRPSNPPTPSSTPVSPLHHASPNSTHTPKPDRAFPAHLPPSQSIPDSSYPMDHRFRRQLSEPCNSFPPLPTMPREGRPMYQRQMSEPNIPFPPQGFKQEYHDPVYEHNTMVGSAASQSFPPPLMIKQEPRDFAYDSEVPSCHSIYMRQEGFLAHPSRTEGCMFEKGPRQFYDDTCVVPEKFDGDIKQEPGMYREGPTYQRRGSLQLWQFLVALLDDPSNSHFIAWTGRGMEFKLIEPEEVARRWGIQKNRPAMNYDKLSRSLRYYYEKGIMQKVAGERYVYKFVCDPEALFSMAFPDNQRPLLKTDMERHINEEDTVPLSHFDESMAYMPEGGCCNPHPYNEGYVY
Method in brief: as §1

ERF = target: T6, ERF (Homo sapiens, UniProt P50548 1-548)
T6 sequence: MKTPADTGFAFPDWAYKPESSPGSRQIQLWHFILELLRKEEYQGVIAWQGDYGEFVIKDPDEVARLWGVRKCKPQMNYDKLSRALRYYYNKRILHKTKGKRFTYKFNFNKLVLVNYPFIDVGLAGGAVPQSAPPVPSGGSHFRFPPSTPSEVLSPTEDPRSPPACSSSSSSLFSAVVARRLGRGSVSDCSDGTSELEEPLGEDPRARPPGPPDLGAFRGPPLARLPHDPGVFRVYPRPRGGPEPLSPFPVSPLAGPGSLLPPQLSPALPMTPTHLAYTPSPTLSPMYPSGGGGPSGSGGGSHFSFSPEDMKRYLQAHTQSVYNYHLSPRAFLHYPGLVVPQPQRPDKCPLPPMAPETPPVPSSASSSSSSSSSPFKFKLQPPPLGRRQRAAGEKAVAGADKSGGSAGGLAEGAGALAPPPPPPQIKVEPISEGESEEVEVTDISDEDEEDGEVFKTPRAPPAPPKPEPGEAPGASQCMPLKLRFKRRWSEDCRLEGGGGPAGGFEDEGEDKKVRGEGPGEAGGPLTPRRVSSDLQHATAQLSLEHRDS
Method in brief: as §1

ETV3L = target: T7, ETV3L (Homo sapiens, UniProt Q6ZN32 1-361)
T7 sequence: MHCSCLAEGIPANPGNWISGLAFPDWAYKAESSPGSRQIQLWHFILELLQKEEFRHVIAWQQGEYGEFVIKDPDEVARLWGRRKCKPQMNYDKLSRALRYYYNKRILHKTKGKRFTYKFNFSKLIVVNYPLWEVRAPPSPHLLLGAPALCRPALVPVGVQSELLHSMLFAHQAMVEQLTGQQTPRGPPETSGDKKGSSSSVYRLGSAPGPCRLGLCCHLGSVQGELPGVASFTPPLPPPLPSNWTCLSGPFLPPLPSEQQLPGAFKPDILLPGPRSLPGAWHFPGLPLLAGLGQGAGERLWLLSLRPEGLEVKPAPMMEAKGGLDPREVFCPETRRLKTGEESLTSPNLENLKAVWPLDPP
Method in brief: as §1

ETS2 = target: T8, ETS2 (Homo sapiens, UniProt P15036 1-469)
T8 sequence: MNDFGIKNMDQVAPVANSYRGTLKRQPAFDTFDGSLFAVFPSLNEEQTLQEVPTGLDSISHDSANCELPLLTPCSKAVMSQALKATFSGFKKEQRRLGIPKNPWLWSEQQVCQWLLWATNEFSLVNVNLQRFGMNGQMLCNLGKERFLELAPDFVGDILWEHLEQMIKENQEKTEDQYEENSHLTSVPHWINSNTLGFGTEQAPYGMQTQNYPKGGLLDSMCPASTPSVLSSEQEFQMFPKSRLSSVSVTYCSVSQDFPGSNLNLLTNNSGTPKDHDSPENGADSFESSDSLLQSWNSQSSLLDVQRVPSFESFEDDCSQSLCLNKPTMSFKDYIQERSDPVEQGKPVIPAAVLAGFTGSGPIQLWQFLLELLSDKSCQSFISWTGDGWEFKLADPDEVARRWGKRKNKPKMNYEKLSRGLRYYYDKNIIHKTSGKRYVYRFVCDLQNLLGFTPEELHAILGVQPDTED
Method in brief: as §1

SPDEF = target: T9, SPDEF (Homo sapiens, UniProt O95238 1-335)
T9 sequence: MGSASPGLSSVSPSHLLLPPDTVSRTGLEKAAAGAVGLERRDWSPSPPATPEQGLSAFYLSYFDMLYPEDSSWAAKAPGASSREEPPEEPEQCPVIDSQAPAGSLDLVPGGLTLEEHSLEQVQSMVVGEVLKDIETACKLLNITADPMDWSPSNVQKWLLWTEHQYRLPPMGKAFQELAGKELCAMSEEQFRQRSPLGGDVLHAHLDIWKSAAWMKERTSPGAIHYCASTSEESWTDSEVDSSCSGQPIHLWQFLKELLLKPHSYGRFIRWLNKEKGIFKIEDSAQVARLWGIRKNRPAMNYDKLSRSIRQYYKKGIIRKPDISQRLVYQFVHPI
Method in brief: as §1

ETV7 = target: T10, ETV7 (Homo sapiens, UniProt Q9Y603 1-341)
T10 sequence: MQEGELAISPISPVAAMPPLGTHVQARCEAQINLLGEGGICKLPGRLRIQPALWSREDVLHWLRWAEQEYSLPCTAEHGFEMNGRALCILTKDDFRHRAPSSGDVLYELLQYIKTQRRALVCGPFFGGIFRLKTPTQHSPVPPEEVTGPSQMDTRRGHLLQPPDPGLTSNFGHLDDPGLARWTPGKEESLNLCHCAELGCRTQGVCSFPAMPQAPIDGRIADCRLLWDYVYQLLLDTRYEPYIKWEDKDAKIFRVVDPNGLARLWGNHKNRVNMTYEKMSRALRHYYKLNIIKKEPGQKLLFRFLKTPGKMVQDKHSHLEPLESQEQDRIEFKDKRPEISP
Method in brief: as §1

ELF5 = target: T11, ELF5 (Homo sapiens, UniProt Q9UKW6-2 1-255)
T11 sequence: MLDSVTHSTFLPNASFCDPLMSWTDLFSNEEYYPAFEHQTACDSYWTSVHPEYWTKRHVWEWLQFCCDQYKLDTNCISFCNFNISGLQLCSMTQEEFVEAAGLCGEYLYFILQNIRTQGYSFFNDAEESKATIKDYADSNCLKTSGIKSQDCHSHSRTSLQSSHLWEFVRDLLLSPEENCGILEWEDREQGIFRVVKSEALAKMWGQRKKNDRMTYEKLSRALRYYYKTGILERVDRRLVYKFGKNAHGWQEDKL
Method in brief: as §1

ETV3 = target: T12, ETV3 (Homo sapiens, UniProt P41162-2 1-143)
T12 sequence: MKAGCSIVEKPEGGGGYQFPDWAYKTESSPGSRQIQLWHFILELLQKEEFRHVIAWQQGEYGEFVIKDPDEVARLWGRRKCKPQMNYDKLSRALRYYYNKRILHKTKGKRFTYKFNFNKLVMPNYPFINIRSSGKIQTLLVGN
Method in brief: as §1

ETV6 = ETV6 (Homo sapiens, UniProt P41212 1-452)
ETV6, sequence (P41212 whole entry): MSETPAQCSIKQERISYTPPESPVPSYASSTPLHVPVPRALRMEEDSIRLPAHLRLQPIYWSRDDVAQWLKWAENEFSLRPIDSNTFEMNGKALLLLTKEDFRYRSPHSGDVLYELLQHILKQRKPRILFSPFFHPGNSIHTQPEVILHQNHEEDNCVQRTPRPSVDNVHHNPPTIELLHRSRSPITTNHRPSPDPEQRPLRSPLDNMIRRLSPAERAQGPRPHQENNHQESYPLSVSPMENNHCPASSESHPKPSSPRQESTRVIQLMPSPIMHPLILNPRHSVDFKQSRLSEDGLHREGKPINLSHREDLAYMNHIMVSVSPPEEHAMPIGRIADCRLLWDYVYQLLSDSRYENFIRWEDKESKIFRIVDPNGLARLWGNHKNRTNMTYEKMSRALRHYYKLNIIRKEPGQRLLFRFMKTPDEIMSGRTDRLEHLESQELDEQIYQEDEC
Method in brief: as §1

## TGGACA
FEV
  binding signal: 1.1 fold enrichment (6-mer frequency, TF over GST control)
ETV5
  binding signal: 1.08 fold enrichment (6-mer frequency, TF over GST control)
SPIC
  binding signal: 1.05 fold enrichment (6-mer frequency, TF over GST control)
ELF4
  binding signal: 1.13 fold enrichment (6-mer frequency, TF over GST control)
ELK4
  binding signal: 1.03 fold enrichment (6-mer frequency, TF over GST control)
ETV2
  binding signal: 1.03 fold enrichment (6-mer frequency, TF over GST control)
ELF3
  binding signal: 1.15 fold enrichment (6-mer frequency, TF over GST control)
ETV1
  binding signal: 1.03 fold enrichment (6-mer frequency, TF over GST control)
ERF
  binding signal: 1.08 fold enrichment (6-mer frequency, TF over GST control)
ETV3L
  binding signal: 1.06 fold enrichment (6-mer frequency, TF over GST control)
ETS2
  binding signal: 1.12 fold enrichment (6-mer frequency, TF over GST control)
SPDEF
  binding signal: 1.04 fold enrichment (6-mer frequency, TF over GST control)
ETV7
  binding signal: 1.06 fold enrichment (6-mer frequency, TF over GST control)
ELF5
  binding signal: 1.02 fold enrichment (6-mer frequency, TF over GST control)
ETV3
  binding signal: 1.06 fold enrichment (6-mer frequency, TF over GST control)
ETV6
  binding signal: 1.09 fold enrichment (6-mer frequency, TF over GST control)

## TGTCCG
FEV
  binding signal: 1.61 fold enrichment (6-mer frequency, TF over GST control)
ETV5
  binding signal: 1.61 fold enrichment (6-mer frequency, TF over GST control)
SPIC
  binding signal: 1.36 fold enrichment (6-mer frequency, TF over GST control)
ELF4
  binding signal: 1.41 fold enrichment (6-mer frequency, TF over GST control)
ELK4
  binding signal: 1.32 fold enrichment (6-mer frequency, TF over GST control)
ETV2
  binding signal: 1.29 fold enrichment (6-mer frequency, TF over GST control)
ELF3
  binding signal: 1.48 fold enrichment (6-mer frequency, TF over GST control)
ETV1
  binding signal: 1.6 fold enrichment (6-mer frequency, TF over GST control)
ERF
  binding signal: 1.31 fold enrichment (6-mer frequency, TF over GST control)
ETV3L
  binding signal: 1.4 fold enrichment (6-mer frequency, TF over GST control)
ETS2
  binding signal: 1.52 fold enrichment (6-mer frequency, TF over GST control)
SPDEF
  binding signal: 1.8 fold enrichment (6-mer frequency, TF over GST control)
ETV7
  binding signal: 1.51 fold enrichment (6-mer frequency, TF over GST control)
ELF5
  binding signal: 1.62 fold enrichment (6-mer frequency, TF over GST control)
ETV3
  binding signal: 1.6 fold enrichment (6-mer frequency, TF over GST control)
ETV6
  binding signal: 1.55 fold enrichment (6-mer frequency, TF over GST control)
